Bioassay records (PubChem)
TRHR ag: qHTS for Small Molecule Agonists and Allosteric Enhancers of Human TRH Receptor: Primary Screen for Agonists; Thyrotropin-releasing hormone receptor (Homo sapiens), P34981; TRHR cells, calcium flux fluo-8, FDSS agonist mode; activation, % at 2 µM; actives 0.18% (n = 360,000); further: 0% is about no effect
Target sequence (P34981 whole entry, looked up): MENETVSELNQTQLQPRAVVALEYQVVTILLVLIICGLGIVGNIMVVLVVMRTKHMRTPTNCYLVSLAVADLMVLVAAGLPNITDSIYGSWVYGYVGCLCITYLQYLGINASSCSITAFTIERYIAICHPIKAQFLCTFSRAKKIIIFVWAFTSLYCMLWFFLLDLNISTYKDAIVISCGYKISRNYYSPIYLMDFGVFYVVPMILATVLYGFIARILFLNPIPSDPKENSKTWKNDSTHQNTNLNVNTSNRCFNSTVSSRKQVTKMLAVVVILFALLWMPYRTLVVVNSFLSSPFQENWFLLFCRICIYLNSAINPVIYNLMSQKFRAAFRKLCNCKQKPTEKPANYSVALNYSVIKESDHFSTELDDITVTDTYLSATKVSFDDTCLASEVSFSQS
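Read-out: compound-evoked intracellular calcium rise in TRHR cells, fluo-8 dye, kinetic FDSS fluorescence at 1 s/cycle following a 10-cycle baseline. Cells cultured overnight before dye loading (30 min–1.5 h, RT).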
D1 antagonist: Antagonist of Human D 1 Dopamine Receptor: qHTS | D(1A) dopamine receptor (Homo sapiens), P21728 | HEK293 TREx D1 cells, calcium flux, dopamine EC80; hits give low values | activity change, negative = inhibition, % at 10 µM | actives 3.2% (n = 360,000) | AID 504652, 2011; in the data active means activity change below about -30%; further: on the % scale 0 is the no-effect control and ±100 the full control effect
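Using tetracycline-induced force-coupled D1 Hek293 cells and a calcium dye, signals were followed for 180 s after compound, then for 180 s after EC80 dopamine, to detect inhibitors.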
D1 PAM: Potentiators of Human D1 Dopamine Receptor: qHTS | D(1A) dopamine receptor (Homo sapiens), P21728 | HEK293 TREx D1 cells, calcium flux, dopamine EC20 potentiation | potentiation, % at 10 µM | actives 0.036% (n = 360,000) | AID 504651, 2011; in the data active means potentiation above about 30%; further: 0% is about no effect
TRHR PAM: qHTS for Small Molecule Agonists and Allosteric Enhancers of Human TRH Receptor: Primary Screen for Enhancers. TRHR cells, fluo-8 calcium fluorescence, EC20 TRH enhancement. enhancement, % at 2 µM. actives 0.66% (n = 360,000). AID 493056, 2011; in the data active means enhancement above about 30%; further: 0% is about no effect
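TRHR-expressing cells loaded with fluo-8 calcium dye were read kinetically (ex 480/em 530) during compound addition, then stimulated with an EC20 of TRH (10 nM final). Enhancement of the Gq-mediated intracellular calcium response was scored.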
D1 ag: Allosteric Agonists of the Human D1 Dopamine Receptor: qHTS | actives 1% (n = 360,000) | activation, % at 2 µM | HEK293 T-REx D1 cells, calcium flux, agonist mode; further: 0% is about no effect
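Tetracycline-induced HEK293 TREx D1 cells, force-coupled to calcium signalling, were dye-loaded with a no-wash calcium kit. Compound was pin-added after a 10 s baseline. Fluorescence was read kinetically at 1 cycle/s for 180 s, with calcium rises flagged as agonism.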
* marks the source's active call; other numbers are inactive results; / = not tested or not shown. An excerpt weighted towards active compounds, which were near 4.7% of everything screened. Unless noted, no stated cut-off is given here; in the data, active means activation above about 30%; inactive means the rest.

SMILES | TRHR ag | D1 antagonist | D1 PAM | TRHR PAM | D1 ag
O=C(COc1ccc(Cl)cc1)OCC(=O)N1CCCC1 | -0.3 | 1.9 | 0.7 | -0.1 | 2.7
O=C(NCC1CCN(Cc2cccc(Cl)c2)CC1)Nc1cc(Cl)ccc1Cl | 2.4 | 11.8 | -0.6 | -1.1 | 18.5
Cc1ccc(NC(=O)c2c(NC(=O)C(F)(F)F)sc3c2CCCCC3)cc1 | 1.9 | -42.1* | -2.4 | 9.3 | 31.8*
CC1=NN2C(=N)/C(=C\c3cc(C)n(-c4ccccc4)c3C)C(=O)N=C2S1 | -0.8 | -1.4 | -8.1 | -7.3 | 3.8
COc1ccccc1CNC(=O)CN1C(=O)c2cccnc2Oc2ccccc21 | -0.3 | -21.6 | -1.2 | -4.9 | 0.8
COc1cccc(COC(=O)C2CCN(C(=O)c3ccc(F)cc3)CC2)c1OC | -0.1 | -45.4* | -10.7 | -6.1 | 19.1
COc1cccc(NC(=O)Cn2nc(-c3ccncc3)ccc2=O)c1 | 0.2 | -43.8* | -4.5 | -5.7 | 0.2
CCC(C)NS(=O)(=O)c1ccc(NC(=O)C(Sc2ccccc2)c2ccccc2)cc1 (centres undefined) | 1.2 | 9.4 | 3.8 | -1.2 | 6.6
CCCCCCOC(=O)C[N+](C)(C)CCOC1CC2CCC1(C)C2(C)C (centres undefined) | -0.8 | 5.9 | -0.2 | -1.3 | 92.5*
CC(O)CNc1nc2sc3c(c2c(=O)n1Cc1ccco1)CCCCC3 (centres undefined) | -0.5 | 7.0 | 0.6 | 3.9 | 33.8*
CC1CCN(c2nc(-c3cccnc3)nc3scc(-c4ccccc4)c23)CC1 | -0.4 | 0.5 | -4.2 | 40.6* | 1.4
Cc1noc(C)c1CSCC(=O)N1CCN(c2ccc(F)cc2)CC1 | 0.4 | -31.5* | -3.3 | 2.9 | 13.1
Cc1cccnc1NC(=O)CNC(=O)COc1ccccc1 | 0.0 | 32.0 | -5.8 | 33.1* | 4.8
O=C(O)c1c(-c2ccccc2)oc2ccc(OCc3c(F)cccc3Cl)cc12 | -0.8 | 0.5 | 0.8 | 13.4 | 36.2*
CCc1ccc(CNC(=O)c2nn(-c3ccc(C)c(C)c3)nc2CO)cc1 | 3.5 | 0.9 | -2.2 | 0.6 | 7.2
COc1ccccc1N1CCN(c2nc(-c3ccc(C)cc3)nc3ccccc23)CC1 | 0.2 | 6.4 | 1.1 | -1.9 | -3.1
Cc1ccc(SCc2cc(-c3ccc(Cl)cc3)no2)cc1 | -1.5 | -4.0 | -1.9 | 5.7 | 36.3*
COc1ccc2oc(C(=O)NCCN3CCOCC3)c(C)c2c1OC | 1.0 | 20.1 | -1.0 | 34.0* | 0.1
COc1cccc(C2=CC(c3cc(OC)ccc3OC)n3nnnc3N2)c1 (centres undefined) | -0.5 | -42.2* | -3.8 | 2.2 | 1.7
CC1CCN(S(=O)(=O)c2cn(C)c(=O)n(C)c2=O)CC1 | 0.8 | -61.3* | -10.2 | 1.4 | -2.3
O=C(OCc1ccccc1F)c1ccc(-c2nnn(Cc3ccccc3)n2)cc1 | -3.3 | -0.5 | 3.0 | 4.0 | 3.0
Cc1cc(NC2CCCCC2)nc(NCc2ccccc2)n1 | 4.0 | 3.2 | -4.0 | 2.3 | 54.9*
Cc1ccc(-c2cn3cccnc3n2)cc1 | -0.3 | -11.0 | 0.2 | 6.6 | -0.2
COc1ccc2cc(C(N)=O)c(=Nc3ccccc3)oc2c1 | -0.2 | 1.0 | -2.0 | 7.5 | 0.7
CCN(CC)S(=O)(=O)c1ccc(Cl)c(NC(=O)COc2ccc(OC)cc2)c1 | 0.6 | -31.4* | 1.4 | 2.9 | 8.4
SMILES | TRHR ag | D1 antagonist | D1 PAM | TRHR PAM | D1 ag
CCCn1c(=O)c(C(=O)NNC(=O)c2ccccc2Cl)c(O)c2ccccc21 | 30.1* | -18.8 | -6.3 | -2.1 | 21.1
Cc1cc(C(=O)NCCc2ccc(S(N)(=O)=O)cc2)c(C)o1 | 0.0 | -30.9* | -6.0 | 8.0 | 3.3
O=C(NCCCN1CCN(c2ccccc2F)CC1)c1sc2ncccc2c1-n1cccc1 | -0.5 | -38.2* | -5.3 | 1.3 | -0.6
O=C(CNC(=O)c1ccc2n[nH]nc2c1)OC(C(=O)Nc1cc(C(F)(F)F)ccc1Cl)c1ccccc1 (centres undefined) | -2.2 | 3.2 | 13.3 | 8.9 | 2.7
Cc1c2cnn(-c3ccccc3)c(=O)c2c(C)n1CCCC(=O)Nc1cc(F)ccc1F | -1.6 | 16.2 | -0.3 | 2.1 | -0.1
COc1ccc(CCNC(=O)c2cc(S(=O)(=O)N(C)c3ccccc3)ccc2Cl)cc1 | 0.7 | -56.1* | -3.6 | -9.5 | 12.0
C=CCN(C(=O)Cn1nc(C)n2c(cc3cc(C)ccc32)c1=O)c1ccccc1 | -0.5 | -8.2 | -0.2 | -1.2 | 1.9
COc1ccccc1N1CCN(Cc2cn[nH]c2-c2ccc(F)cc2)CC1 | -0.6 | 3.7 | -4.0 | 12.5 | 60.2*
CN(C)CC/C=C1/c2cc(F)ccc2CSc2ccc(F)cc21 | 1.1 | -3.9 | -8.9 | 3.2 | 4.5
Cc1nn(CC(=O)NCCc2ccc(Cl)cc2Cl)c(C)c1[N+](=O)[O-] | -1.4 | -8.0 | -6.5 | 9.5 | 33.9*
CCS(=O)(=O)c1ccc(-c2csc(-c3ccc(Cl)cc3)n2)c(Cl)c1Cl | 0.9 | -33.1* | -5.5 | 16.7 | 1.8
COc1ccccc1-c1cc(C(=O)NC2CCCC2)no1 | -0.5 | -31.6* | -8.2 | 12.3 | 2.6
Cc1ccc(-n2c(C)nn(-c3ncc(C(F)(F)F)cc3Cl)c2=O)cc1 | -0.1 | -46.9* | -5.3 | -3.2 | 0.1
CNC(=S)N1CCN(c2ccc(Cl)c(Cl)c2)CC1 | 0.6 | -30.6* | -7.0 | -0.6 | 9.7
CN(C)C(=S)Nc1nc2ccccc2s1 | 0.4 | -30.4* | -4.0 | 0.4 | 1.9
COc1ccc(C(=O)Nc2ccc(S(=O)(=O)NC(C)=O)cc2)cc1[N+](=O)[O-] | 0.7 | 5.6 | -1.8 | 4.7 | 1.6
Fc1ccc(-n2c(=S)[nH]c3cccnc32)cc1 | -0.1 | -33.1* | -6.3 | 5.6 | -1.7
O=C1CC(Cc2ccccc2)C(=O)N1CCc1ccc2c(c1)OCO2 (centres undefined) | 0.5 | -8.1 | 2.8 | 11.9 | 2.2
Cc1cccc(NC(=O)CSc2cn(CC(=O)N3CCCC3)c3ccccc23)c1C | 0.2 | 6.4 | -2.2 | -9.9 | 3.6
CC(C)(C)OC(=O)NCc1nnc(-c2cc3ccccc3[nH]2)s1 | 1.2 | -3.7 | -6.0 | 1.4 | -0.2
Cc1ccc(C)c(CN2C(=O)C(=O)c3ccccc32)c1 | 4.3 | -31.4* | -1.7 | -3.7 | -2.2
